Binding signal data for 1 sequence are collected here from paper PMC7862700, “An all-to-all approach to the identification of sequence-specific readers for epigenetic DNA modifications on cytosine”.

Holding throughout (assay): DAPPL (digital affinity profiling via proximity ligation, sequencing); 10 mM Tris-HCl pH 7.5, 50 mM NaCl, 1 mM DTT, 4% glycerol, room temperature, 30 min; GST-TFs on glutathione beads, 16-mer random dsDNA library, 0.1% formaldehyde crosslink after washing; high values mean tight binding
The target of one experiment is T1, FLI1 (Homo sapiens, UniProt Q01543 1-452).
T1 sequence: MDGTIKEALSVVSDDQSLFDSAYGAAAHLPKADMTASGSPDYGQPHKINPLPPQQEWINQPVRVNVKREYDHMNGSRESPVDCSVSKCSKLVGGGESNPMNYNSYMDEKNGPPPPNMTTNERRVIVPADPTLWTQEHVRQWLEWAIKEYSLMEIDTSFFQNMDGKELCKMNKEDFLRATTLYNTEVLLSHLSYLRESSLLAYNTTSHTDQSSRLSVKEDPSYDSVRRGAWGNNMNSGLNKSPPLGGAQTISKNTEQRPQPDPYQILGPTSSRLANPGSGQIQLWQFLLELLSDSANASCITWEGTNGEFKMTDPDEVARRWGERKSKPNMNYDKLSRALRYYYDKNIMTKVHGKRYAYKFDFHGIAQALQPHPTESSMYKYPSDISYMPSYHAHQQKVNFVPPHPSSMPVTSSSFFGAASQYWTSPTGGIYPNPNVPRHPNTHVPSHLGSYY
The note with it: protein: recombinant; tags: N-terminal GST; dsDNA, one strand shown. In outline:
(§1)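 Sequencing on an Illumina NextSeq500 followed washing, crosslinking with 0.1% formaldehyde, proximity ligation (BsaI/T4 ligase, 1 h, 37 °C) and PCR amplification of pools that had been incubated for 30 min at room temperature with 200 nmole of a random double-stranded 16-mer DNA library in Tris/NaCl/DTT/glycerol buffer. Each pool held DNA-barcoded human transcription factors, expressed in yeast as GST fusions and captured on glutathione beads, plus a tag-only sample. Binding signal is a hexamer's read frequency for a factor divided by its frequency in the tag-only sample.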

A further experiment concerns the target T2, ELK1 (Homo sapiens, UniProt P19419 1-428).
T2 sequence: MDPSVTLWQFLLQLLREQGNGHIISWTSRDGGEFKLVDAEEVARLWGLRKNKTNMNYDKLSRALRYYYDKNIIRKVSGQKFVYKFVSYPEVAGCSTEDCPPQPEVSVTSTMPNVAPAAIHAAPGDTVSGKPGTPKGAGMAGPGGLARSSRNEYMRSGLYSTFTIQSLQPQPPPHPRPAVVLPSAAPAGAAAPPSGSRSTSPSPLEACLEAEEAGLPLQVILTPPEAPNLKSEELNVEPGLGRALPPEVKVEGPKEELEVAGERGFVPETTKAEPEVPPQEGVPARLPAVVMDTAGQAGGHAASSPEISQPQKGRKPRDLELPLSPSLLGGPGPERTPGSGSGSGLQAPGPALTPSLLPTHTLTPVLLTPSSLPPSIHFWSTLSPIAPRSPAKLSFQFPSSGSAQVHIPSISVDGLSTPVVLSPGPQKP
The note with it: protein: recombinant; tags: N-terminal GST; dsDNA, one strand shown. In outline: as §1

A further experiment addresses T3, GABPA (Homo sapiens, UniProt Q06546 1-454).
T3 sequence: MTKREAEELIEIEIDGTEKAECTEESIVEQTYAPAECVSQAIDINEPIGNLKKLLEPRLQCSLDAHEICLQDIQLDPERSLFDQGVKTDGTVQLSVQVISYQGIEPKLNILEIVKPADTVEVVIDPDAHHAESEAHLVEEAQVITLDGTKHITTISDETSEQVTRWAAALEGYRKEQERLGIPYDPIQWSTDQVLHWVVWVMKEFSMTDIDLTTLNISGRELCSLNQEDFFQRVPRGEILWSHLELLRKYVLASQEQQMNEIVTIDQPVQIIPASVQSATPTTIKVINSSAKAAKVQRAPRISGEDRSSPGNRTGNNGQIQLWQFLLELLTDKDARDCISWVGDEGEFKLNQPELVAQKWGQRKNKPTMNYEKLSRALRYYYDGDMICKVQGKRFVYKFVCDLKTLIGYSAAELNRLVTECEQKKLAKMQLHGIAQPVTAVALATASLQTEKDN
The note with it: protein: recombinant; tags: N-terminal GST; dsDNA, one strand shown. In outline: as §1

The next experiment has as its target T4, ERG (Homo sapiens, UniProt P11308 1-479).
T4 sequence: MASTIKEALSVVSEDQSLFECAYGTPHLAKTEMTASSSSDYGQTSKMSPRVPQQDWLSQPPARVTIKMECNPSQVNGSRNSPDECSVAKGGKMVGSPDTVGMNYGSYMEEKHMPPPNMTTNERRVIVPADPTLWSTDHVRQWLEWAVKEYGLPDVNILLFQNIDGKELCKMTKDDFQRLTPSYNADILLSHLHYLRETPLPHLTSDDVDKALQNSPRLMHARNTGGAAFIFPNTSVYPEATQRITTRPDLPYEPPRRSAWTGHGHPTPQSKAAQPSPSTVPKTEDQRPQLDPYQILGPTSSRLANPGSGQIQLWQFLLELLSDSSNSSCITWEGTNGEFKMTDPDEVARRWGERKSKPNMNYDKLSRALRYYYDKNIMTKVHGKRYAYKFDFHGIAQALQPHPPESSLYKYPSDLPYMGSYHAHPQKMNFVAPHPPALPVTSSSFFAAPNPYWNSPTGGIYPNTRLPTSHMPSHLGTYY
The note with it: protein: recombinant; tags: N-terminal GST; dsDNA, one strand shown. In outline:
as §1

Another experiment has as its target ELF1 (Homo sapiens, UniProt P32519 1-619). The note with it: protein: recombinant; tags: N-terminal GST; dsDNA, one strand shown. The method, boiled down: as §1
For a further experiment, the target named is T5, EHF (Homo sapiens, UniProt Q9NZC4 1-300).
T5 sequence: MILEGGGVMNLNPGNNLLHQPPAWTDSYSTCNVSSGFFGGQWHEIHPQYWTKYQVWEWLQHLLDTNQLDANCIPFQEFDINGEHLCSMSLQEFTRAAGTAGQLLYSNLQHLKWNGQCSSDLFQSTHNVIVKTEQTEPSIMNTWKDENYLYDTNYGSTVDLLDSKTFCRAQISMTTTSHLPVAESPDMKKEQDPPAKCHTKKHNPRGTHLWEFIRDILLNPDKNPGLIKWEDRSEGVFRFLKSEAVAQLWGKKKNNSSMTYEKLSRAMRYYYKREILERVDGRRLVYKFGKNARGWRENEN
The note with it: protein: recombinant; tags: N-terminal GST; dsDNA, one strand shown. The method, boiled down: as §1

The next experiment concerns the target SPI1 (Homo sapiens, UniProt P17947 1-270). The note with it: protein: recombinant; tags: N-terminal GST; dsDNA, one strand shown. The method, boiled down:
as §1

In another experiment the target is SPIB (Homo sapiens, UniProt Q01892 1-262). The note with it: protein: recombinant; tags: N-terminal GST; dsDNA, one strand shown. In outline: as §1
The next experiment addresses T6, ELK3 (Homo sapiens, UniProt P41970 1-407).
T6 sequence: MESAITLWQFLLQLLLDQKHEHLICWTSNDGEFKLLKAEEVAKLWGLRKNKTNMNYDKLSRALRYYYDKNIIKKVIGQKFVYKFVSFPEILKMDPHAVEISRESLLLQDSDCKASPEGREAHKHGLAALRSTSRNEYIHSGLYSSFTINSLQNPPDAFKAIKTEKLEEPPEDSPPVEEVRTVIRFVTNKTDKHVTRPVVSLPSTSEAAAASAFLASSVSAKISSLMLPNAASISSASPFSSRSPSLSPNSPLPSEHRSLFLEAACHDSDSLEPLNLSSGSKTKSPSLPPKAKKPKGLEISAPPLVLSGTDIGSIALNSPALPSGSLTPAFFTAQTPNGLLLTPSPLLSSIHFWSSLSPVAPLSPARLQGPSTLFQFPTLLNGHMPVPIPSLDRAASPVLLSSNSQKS
The note with it: protein: recombinant; tags: N-terminal GST; dsDNA, one strand shown. In outline:
as §1

Another experiment addresses T7, FEV (Homo sapiens, UniProt Q99581 1-238).
T7 sequence: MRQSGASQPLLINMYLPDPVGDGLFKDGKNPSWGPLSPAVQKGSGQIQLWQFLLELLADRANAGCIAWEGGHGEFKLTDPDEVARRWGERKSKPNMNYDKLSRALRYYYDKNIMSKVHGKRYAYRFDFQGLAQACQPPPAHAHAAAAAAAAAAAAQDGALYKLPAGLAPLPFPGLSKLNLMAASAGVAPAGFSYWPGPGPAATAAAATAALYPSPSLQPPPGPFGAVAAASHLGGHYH
The note with it: protein: recombinant; tags: N-terminal GST; dsDNA, one strand shown. In outline:
as §1

Another experiment has as its target ETV5 (Homo sapiens, UniProt P41161 1-510). The note with it: protein: recombinant; tags: N-terminal GST; dsDNA, one strand shown. The method, boiled down:
as §1

The target of a further experiment is HSF1 (Homo sapiens, UniProt Q00613 1-529). The note with it: protein: recombinant; tags: N-terminal GST; chain copies: 3; dsDNA, one strand shown. In outline: as §1
The target in another experiment is T8, SPIC (Homo sapiens, UniProt Q8N5J4 1-248).
T8 sequence: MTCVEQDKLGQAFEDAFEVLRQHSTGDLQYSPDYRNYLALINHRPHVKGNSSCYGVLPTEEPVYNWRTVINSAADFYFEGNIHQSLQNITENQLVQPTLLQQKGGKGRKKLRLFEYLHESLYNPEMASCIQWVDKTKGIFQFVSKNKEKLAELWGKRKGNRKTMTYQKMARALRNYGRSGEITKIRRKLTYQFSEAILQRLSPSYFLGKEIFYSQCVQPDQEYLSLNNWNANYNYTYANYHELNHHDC
The note with it: protein: recombinant; tags: N-terminal GST; dsDNA, one strand shown. In outline:
as §1

A further experiment concerns the target ELF4 (Homo sapiens, UniProt Q99607 1-663). The note with it: protein: recombinant; tags: N-terminal GST; dsDNA, one strand shown. The method, boiled down: as §1
In the next experiment the target is T9, ELK4 (Homo sapiens, UniProt P28324-2 1-405).
T9 sequence: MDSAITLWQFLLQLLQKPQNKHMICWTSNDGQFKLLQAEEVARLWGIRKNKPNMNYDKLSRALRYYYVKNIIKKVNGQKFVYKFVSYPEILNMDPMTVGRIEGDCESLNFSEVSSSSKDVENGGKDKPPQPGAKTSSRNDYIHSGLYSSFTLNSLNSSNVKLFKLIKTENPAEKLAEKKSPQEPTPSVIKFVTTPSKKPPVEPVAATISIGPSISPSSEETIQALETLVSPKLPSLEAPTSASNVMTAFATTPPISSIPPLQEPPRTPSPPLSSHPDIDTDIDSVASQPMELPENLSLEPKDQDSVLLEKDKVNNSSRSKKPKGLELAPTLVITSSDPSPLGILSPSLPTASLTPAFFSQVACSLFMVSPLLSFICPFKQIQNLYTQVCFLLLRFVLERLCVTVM
The note with it: protein: recombinant; tags: N-terminal GST; dsDNA, one strand shown. The method, boiled down:
as §1

In a further experiment the target is T10, ETV2 (Homo sapiens, UniProt O00321 1-342).
T10 sequence: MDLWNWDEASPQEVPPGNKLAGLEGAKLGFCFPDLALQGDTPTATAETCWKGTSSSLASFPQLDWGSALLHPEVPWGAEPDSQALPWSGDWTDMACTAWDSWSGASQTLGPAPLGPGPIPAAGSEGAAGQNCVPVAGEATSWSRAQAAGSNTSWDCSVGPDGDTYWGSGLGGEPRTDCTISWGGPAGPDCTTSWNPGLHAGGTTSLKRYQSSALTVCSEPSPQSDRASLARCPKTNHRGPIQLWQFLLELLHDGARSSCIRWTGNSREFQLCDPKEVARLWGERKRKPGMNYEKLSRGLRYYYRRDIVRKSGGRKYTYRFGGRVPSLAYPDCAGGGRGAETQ
The note with it: protein: recombinant; tags: N-terminal GST; dsDNA, one strand shown. The method, boiled down:
as §1

A further experiment has as its target T11, ELF3 (Homo sapiens, UniProt P78545 1-371).
T11 sequence: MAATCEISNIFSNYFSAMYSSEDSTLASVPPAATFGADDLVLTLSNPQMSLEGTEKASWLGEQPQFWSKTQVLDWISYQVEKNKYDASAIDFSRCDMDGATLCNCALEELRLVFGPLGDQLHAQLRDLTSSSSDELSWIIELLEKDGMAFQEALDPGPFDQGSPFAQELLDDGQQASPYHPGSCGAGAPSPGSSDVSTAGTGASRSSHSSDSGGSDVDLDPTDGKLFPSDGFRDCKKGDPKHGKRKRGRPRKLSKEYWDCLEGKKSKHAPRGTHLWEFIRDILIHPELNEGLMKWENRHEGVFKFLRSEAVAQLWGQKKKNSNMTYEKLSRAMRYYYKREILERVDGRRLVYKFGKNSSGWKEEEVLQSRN
The note with it: protein: recombinant; tags: N-terminal GST; dsDNA, one strand shown. In outline:
as §1

For another experiment, the target named is ETV1 (Homo sapiens, UniProt P50549 1-477). The note with it: protein: recombinant; tags: N-terminal GST; dsDNA, one strand shown. In outline: as §1
ETV1, sequence (P50549 whole entry): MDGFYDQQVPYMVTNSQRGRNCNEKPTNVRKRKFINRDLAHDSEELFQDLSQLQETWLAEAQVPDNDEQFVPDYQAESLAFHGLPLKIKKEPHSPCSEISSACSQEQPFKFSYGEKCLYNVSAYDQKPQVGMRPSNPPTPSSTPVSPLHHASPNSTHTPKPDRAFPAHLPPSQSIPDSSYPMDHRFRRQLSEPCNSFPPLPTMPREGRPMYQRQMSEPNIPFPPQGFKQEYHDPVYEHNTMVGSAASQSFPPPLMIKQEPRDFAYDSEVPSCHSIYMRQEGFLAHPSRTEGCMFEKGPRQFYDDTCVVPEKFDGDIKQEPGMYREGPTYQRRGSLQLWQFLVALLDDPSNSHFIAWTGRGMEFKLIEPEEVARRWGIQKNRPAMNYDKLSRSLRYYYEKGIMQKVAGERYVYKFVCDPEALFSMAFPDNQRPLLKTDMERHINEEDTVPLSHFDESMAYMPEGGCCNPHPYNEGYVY

SPIB, sequence (Q01892 whole entry): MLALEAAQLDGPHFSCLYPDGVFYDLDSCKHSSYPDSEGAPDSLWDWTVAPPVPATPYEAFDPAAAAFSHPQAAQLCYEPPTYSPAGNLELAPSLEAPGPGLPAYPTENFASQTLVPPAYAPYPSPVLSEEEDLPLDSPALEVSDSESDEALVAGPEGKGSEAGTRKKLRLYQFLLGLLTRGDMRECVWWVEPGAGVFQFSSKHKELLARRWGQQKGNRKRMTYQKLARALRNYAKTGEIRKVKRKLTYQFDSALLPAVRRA
ELF4, sequence (Q99607 whole entry): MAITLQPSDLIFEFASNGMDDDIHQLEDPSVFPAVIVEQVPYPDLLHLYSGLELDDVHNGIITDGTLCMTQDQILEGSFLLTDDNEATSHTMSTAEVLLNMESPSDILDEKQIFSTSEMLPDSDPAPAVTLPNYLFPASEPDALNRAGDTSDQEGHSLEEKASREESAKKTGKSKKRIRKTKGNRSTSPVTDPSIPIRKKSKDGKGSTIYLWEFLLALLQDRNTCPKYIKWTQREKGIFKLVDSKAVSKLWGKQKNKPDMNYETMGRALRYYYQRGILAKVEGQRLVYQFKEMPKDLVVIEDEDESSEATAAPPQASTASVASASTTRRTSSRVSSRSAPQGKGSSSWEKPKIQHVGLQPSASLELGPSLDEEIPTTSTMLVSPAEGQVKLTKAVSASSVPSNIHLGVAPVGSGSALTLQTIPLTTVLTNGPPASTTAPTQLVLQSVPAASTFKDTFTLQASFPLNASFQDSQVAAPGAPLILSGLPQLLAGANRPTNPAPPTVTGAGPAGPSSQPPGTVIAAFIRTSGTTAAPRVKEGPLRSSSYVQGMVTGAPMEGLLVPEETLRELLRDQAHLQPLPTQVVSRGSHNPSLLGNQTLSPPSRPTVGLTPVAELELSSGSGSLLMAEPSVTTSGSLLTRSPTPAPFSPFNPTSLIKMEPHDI
ETV5, sequence (P41161 whole entry): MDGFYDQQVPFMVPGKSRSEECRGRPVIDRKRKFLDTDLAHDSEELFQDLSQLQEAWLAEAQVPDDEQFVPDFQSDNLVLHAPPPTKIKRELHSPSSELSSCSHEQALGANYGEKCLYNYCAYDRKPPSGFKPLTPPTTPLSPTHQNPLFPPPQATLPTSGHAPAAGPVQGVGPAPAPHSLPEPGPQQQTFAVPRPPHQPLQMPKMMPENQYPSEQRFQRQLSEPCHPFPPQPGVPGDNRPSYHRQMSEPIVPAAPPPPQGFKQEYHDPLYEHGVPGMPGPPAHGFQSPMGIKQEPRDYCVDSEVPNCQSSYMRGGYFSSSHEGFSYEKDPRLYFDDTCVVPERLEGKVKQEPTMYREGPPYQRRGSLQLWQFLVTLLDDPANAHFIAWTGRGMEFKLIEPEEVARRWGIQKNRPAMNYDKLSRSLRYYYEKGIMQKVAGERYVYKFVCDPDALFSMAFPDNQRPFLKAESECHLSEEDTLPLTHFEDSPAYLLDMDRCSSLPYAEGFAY
ELF1, sequence (P32519 whole entry): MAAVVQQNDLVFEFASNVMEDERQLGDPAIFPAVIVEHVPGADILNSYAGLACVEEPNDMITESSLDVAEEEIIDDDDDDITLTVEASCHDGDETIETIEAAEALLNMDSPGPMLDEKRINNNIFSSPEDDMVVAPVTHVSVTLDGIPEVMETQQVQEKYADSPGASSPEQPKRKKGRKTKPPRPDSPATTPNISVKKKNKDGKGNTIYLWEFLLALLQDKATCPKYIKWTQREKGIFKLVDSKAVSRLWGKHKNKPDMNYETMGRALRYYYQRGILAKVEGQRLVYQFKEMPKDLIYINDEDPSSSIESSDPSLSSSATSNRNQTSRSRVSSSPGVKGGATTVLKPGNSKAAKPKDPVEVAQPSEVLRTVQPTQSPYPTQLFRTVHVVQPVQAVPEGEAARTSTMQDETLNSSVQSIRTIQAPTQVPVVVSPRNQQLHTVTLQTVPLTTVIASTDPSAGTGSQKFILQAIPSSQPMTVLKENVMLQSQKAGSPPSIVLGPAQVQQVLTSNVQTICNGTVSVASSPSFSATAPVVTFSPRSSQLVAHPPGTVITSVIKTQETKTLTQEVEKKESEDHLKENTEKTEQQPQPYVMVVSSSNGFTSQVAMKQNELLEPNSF
HSF1, sequence (Q00613 whole entry): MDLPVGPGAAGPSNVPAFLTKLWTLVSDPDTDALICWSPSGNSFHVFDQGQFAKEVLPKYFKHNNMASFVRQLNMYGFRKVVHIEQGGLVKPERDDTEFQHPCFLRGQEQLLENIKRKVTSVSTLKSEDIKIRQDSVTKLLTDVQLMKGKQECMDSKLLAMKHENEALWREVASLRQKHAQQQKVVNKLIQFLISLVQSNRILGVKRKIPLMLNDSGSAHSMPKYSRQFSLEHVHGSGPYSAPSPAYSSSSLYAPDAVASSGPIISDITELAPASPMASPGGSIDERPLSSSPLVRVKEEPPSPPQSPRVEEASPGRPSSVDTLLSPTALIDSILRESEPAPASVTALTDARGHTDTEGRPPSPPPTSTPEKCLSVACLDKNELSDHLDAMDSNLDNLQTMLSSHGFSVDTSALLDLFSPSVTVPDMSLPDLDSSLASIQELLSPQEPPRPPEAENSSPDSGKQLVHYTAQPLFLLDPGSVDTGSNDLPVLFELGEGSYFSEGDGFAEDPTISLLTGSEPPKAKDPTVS

Turning to AACTTG, the binding signal in the experiment with FLI1 is 1.26 fold enrichment (6-mer frequency, TF over GST control); in the experiment with ELK1, 1.2 fold enrichment (6-mer frequency, TF over GST control); in the experiment with GABPA it was 1.18 fold enrichment (6-mer frequency, TF over GST control); in the experiment with ERG, 1.11 fold enrichment (6-mer frequency, TF over GST control); with ELF1, 1.21 fold enrichment (6-mer frequency, TF over GST control); with EHF, 1.14 fold enrichment (6-mer frequency, TF over GST control). Moreover, the binding signal in the experiment with SPI1 is 1.15 fold enrichment (6-mer frequency, TF over GST control); with SPIB, 1.19 fold enrichment (6-mer frequency, TF over GST control); with ELK3 it was 1.08 fold enrichment (6-mer frequency, TF over GST control); with FEV, 1.17 fold enrichment (6-mer frequency, TF over GST control); in the experiment with ETV5, 1.14 fold enrichment (6-mer frequency, TF over GST control); in the experiment with HSF1, 1.09 fold enrichment (6-mer frequency, TF over GST control). Also, the binding signal in the experiment with SPIC is 1.27 fold enrichment (6-mer frequency, TF over GST control); with ELF4, 1.28 fold enrichment (6-mer frequency, TF over GST control); with ELK4, 1.11 fold enrichment (6-mer frequency, TF over GST control); in the experiment with ETV2 it was 1.12 fold enrichment (6-mer frequency, TF over GST control); in the experiment with ELF3 it was 1.19 fold enrichment (6-mer frequency, TF over GST control); in the experiment with ETV1, 1.05 fold enrichment (6-mer frequency, TF over GST control).
